Our source for the inhibition values is ChEMBL document CHEMBL1961873, “Compounds: GSK PKIS; Assays: Nanosyn kinase panel” (2012).

Values joined by “and” are separate entries in the source; they are usually repeats but may differ in a detail not shown here. Identical values can stand only once.

One may read the inhibition as the change of the read-out against control, counted positive when it falls.

For assay [1], the target named is Mast/stem cell growth factor receptor Kit (Homo sapiens) (UniProt P10721). Conditions: at 1 µM.
Sequence of Mast/stem cell growth factor receptor Kit (Homo sapiens) (P10721 whole entry): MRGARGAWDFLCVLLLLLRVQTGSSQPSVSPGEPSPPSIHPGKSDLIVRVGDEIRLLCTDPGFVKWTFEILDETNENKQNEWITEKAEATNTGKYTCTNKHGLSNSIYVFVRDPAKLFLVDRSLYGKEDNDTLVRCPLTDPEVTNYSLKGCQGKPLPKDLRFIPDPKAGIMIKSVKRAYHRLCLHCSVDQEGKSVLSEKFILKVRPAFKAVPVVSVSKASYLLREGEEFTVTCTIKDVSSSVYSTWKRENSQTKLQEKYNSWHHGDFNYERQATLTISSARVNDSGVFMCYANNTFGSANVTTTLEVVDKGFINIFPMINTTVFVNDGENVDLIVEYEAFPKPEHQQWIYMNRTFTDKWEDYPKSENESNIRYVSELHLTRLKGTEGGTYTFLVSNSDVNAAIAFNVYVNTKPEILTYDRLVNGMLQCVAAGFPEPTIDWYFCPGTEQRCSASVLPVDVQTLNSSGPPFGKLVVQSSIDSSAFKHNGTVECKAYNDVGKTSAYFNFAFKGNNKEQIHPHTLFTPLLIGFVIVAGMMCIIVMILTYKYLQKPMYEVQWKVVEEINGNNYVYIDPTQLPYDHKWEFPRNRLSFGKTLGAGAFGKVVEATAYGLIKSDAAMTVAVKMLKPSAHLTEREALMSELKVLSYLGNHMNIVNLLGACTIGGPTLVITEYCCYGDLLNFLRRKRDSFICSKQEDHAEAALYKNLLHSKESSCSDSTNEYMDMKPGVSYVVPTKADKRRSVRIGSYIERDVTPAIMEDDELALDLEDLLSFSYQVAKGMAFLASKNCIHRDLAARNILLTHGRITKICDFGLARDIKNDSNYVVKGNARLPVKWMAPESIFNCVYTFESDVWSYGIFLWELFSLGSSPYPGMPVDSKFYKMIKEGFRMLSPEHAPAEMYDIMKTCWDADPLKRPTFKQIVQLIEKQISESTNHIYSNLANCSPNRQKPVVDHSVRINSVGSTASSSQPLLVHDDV
The subject of assay [2] is Mast/stem cell growth factor receptor Kit (Homo sapiens), P10721 [D816V]. To be noted: at 0.1 µM.
Assay [3] has the same test system. Conditions: at 1 µM.
The test system of assay [4] is Mast/stem cell growth factor receptor Kit (Homo sapiens), P10721 [T670I]. To be noted: at 0.1 µM.
Sequence of Mast/stem cell growth factor receptor Kit (Homo sapiens), P10721 [T670I] (P10721 whole entry T670I): as the sequence (P10721 whole entry) above, with T670I counted along it
The test system is the same in assay [5]. To be noted: at 1 µM.
Assay [6] deals with Mast/stem cell growth factor receptor Kit (Homo sapiens), P10721 [V560G]. Conditions: at 0.1 µM.
Sequence of Mast/stem cell growth factor receptor Kit (Homo sapiens), P10721 [V560G] (P10721 whole entry V560G): as the sequence (P10721 whole entry) above, with V560G counted along it
The test system is the same in assay [7]. To be noted: at 1 µM.
Assay [8] deals with Tyrosine-protein kinase Lck (Homo sapiens) (UniProt P06239). To be noted: at 0.1 µM.
Sequence of Tyrosine-protein kinase Lck (Homo sapiens) (P06239 2-509 limits assumed): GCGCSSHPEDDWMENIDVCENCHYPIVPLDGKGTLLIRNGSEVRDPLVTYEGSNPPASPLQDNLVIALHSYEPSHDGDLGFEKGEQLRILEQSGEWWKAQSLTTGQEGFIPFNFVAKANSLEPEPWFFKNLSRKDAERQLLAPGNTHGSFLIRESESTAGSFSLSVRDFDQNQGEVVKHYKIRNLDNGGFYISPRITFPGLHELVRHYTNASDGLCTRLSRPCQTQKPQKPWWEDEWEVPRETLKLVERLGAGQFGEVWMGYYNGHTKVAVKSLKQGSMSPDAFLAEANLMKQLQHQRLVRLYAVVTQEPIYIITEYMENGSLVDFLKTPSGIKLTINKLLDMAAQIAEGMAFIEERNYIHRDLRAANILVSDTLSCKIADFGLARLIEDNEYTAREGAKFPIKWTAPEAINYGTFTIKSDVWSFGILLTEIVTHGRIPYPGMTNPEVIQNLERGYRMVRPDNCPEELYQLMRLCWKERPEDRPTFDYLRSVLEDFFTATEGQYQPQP
Assay [9] shares this target. Conditions: at 1 µM.
Assay [10] has as its target Leukocyte tyrosine kinase receptor (Homo sapiens) (UniProt P29376). Conditions: at 0.1 µM.
Assay [11] shares this target. To be noted: at 1 µM.
Assay [12] has as its target Tyrosine-protein kinase Lyn (Homo sapiens) (UniProt P07948). Conditions: at 0.1 µM.
Assay [13] has the same target. Conditions: at 1 µM.
Assay [14] shares this target. Conditions: at 0.1 µM. The source holds these as a separate data set.
Assay [15] has the same target. To be noted: at 1 µM. This is another data set of the same source.
In assay [16] the target is T1, Tyrosine-protein kinase Mer (Homo sapiens) (UniProt Q12866).
T1 sequence (whole entry): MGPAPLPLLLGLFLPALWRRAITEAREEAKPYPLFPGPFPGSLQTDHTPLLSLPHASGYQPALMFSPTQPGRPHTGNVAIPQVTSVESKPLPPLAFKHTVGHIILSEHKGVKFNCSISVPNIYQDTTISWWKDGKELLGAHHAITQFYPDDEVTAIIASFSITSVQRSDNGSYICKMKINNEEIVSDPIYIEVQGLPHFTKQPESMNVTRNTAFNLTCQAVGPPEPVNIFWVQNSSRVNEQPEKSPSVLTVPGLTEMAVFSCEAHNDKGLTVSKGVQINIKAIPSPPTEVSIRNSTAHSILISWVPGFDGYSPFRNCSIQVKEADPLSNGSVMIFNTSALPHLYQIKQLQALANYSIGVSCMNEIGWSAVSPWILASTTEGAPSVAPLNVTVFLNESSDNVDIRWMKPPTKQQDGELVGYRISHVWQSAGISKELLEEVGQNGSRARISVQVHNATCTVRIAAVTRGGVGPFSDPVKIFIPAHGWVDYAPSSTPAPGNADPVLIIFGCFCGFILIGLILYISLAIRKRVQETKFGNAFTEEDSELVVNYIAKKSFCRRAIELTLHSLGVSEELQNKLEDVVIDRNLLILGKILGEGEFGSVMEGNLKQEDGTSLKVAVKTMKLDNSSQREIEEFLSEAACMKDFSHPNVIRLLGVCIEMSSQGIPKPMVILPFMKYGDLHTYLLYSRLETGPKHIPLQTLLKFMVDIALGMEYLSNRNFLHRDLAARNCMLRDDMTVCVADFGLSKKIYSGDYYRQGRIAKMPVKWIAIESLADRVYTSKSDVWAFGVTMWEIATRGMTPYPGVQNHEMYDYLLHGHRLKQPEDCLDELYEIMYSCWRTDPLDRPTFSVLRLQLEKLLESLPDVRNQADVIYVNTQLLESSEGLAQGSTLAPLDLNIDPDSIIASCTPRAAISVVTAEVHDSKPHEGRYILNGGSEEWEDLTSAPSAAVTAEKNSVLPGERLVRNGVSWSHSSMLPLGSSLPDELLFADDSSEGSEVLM
To be noted: at 0.1 µM.

Assay [17] has as its target T1, Tyrosine-protein kinase Mer (Homo sapiens). Conditions: at 1 µM.
Assay [18] deals with Hepatocyte growth factor receptor (Homo sapiens) (UniProt P08581). To be noted: at 0.1 µM.
Sequence of Hepatocyte growth factor receptor (Homo sapiens) (P08581 whole entry): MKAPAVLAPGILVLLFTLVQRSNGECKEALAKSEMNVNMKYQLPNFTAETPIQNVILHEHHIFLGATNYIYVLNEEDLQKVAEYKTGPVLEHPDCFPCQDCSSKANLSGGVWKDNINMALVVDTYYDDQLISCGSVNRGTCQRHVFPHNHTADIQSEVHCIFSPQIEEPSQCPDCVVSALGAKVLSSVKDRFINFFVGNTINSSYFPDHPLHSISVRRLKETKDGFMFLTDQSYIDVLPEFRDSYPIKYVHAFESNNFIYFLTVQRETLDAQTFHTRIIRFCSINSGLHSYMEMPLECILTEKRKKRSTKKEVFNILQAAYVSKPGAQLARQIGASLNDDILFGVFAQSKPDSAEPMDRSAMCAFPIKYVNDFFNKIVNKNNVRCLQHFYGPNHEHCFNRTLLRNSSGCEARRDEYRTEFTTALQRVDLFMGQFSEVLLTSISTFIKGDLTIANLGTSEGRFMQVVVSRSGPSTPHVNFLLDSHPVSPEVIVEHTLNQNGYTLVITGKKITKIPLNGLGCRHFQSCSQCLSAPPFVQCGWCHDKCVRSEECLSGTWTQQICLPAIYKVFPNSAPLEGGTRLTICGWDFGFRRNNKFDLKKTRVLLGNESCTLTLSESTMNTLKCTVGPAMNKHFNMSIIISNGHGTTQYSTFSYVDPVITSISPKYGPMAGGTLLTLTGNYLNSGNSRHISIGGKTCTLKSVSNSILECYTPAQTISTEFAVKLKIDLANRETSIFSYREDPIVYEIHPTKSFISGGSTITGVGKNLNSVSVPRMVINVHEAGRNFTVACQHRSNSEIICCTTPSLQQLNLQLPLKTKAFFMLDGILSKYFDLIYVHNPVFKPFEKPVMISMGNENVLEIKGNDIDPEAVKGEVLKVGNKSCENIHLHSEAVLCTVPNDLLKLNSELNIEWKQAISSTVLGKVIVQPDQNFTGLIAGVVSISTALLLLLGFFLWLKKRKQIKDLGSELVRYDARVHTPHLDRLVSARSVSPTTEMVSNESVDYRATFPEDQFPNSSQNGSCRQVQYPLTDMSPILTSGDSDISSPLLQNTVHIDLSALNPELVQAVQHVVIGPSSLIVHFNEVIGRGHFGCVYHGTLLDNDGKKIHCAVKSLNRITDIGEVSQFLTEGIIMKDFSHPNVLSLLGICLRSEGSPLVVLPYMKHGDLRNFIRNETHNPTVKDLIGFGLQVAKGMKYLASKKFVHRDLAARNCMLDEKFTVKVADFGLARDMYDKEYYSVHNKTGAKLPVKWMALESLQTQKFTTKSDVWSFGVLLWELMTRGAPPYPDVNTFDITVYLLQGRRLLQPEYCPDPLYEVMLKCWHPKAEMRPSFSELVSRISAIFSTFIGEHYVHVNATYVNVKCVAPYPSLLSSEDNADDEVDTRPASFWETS
Assay [19] shares this target. To be noted: at 1 µM.
In assay [20] the target is T2, Muscle, skeletal receptor tyrosine-protein kinase (Homo sapiens) (UniProt O15146).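 Note: values are mean inhibition of MuSK from the GSK PKIS kinase screening panel.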
T2 sequence (whole entry): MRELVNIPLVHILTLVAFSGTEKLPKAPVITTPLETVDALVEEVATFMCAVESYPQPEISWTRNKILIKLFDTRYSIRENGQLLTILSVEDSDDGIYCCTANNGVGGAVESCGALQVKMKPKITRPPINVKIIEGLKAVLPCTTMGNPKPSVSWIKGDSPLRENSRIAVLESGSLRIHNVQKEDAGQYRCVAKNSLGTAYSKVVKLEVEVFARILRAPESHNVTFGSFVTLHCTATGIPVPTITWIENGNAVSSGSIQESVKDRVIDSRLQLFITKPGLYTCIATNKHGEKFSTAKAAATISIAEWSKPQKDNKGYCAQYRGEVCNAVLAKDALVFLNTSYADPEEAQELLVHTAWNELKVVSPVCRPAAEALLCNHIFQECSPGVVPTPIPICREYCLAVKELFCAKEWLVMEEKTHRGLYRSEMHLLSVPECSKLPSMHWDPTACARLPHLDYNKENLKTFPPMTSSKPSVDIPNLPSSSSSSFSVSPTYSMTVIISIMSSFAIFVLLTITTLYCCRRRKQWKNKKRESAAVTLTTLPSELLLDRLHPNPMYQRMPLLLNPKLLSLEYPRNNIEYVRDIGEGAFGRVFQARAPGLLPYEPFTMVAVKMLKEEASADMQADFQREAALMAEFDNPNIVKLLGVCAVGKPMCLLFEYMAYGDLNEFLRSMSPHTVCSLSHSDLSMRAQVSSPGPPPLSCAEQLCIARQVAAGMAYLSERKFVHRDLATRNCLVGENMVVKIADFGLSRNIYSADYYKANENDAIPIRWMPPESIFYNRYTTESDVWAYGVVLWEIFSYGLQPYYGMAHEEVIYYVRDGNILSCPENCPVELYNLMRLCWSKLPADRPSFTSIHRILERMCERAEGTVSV
Conditions: at 0.1 µM.

Sequence of Leukocyte tyrosine kinase receptor (Homo sapiens) (P29376 whole entry): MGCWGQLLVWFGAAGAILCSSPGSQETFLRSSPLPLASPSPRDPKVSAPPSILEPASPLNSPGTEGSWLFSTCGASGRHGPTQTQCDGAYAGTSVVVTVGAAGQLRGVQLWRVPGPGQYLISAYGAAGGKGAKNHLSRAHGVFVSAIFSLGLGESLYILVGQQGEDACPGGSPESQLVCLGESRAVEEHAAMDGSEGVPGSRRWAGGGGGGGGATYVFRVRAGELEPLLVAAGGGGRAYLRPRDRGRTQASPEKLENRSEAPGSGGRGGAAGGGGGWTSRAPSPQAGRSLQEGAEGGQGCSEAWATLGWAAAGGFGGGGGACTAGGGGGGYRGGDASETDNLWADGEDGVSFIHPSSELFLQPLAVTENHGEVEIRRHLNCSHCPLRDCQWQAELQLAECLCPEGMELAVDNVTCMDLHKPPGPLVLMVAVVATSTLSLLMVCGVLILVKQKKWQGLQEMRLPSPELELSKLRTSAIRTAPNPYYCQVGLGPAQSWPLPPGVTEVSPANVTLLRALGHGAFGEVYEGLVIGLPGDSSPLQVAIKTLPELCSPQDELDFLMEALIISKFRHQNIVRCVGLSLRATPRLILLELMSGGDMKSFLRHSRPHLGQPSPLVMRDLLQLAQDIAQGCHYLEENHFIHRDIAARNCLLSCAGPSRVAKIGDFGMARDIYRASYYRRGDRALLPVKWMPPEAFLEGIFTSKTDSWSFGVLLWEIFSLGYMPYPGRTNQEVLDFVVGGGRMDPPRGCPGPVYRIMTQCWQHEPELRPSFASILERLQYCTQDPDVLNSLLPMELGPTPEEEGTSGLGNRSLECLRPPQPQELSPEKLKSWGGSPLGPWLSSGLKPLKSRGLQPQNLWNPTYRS
Sequence of Mast/stem cell growth factor receptor Kit (Homo sapiens), P10721 [D816V] (P10721 whole entry D816V): as the sequence (P10721 whole entry) above, with D816V counted along it
Sequence of Tyrosine-protein kinase Lyn (Homo sapiens) (P07948 2-512 limits assumed): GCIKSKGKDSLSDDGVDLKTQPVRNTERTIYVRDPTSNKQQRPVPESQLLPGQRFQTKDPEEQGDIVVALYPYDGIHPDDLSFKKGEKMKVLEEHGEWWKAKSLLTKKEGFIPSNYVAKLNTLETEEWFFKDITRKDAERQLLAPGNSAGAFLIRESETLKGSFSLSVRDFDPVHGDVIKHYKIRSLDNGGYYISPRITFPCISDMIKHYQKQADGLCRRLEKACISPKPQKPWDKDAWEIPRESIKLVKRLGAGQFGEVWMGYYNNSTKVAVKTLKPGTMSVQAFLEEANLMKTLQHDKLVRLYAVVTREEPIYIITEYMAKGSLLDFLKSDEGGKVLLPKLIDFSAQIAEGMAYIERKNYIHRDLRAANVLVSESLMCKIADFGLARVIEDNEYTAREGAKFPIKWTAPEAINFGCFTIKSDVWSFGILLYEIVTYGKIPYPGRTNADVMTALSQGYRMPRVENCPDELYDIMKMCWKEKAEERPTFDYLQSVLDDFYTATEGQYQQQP

For `COc1cccc(Nc2nccc(-c3cnn4ncccc34)n2)c1`, the inhibition was 99.3% in assay [1]; -1.05% in assay [2]; 4.28% in [3]; 60.9% in assay [4]; 95.3% in assay [5]; 40.2% in [6]. Further, the inhibition in assay [7] was determined as 78.3%; in assay [8], 3.11%; in [9] it was 11.2%; in assay [10] it was 4.15%; in [11] it was 18.2%; in [12] it was 5.3%. For the same compound, the inhibition turned out to be 16.9% in assay [13]; 3.27% in assay [14]; 11.3% in assay [15]; 1.29% in assay [16]; 12.1% in [17]; 3.9% in [18]. The inhibition in assay [19] came to 12.1%; in assay [20], 2.83%.
In the case of `CCOc1ccc2c(-c3ccnc(Nc4cc(OC)cc(C(F)(F)F)c4)n3)cnn2n1`, the inhibition in [1] is 56.5%; in assay [2], -2.22%; in assay [3], 2.86%; in assay [4], 1.55%; in assay [5], 14.5%; in assay [6], 2.02%. Moreover, the inhibition in assay [7] amounted to 5.97%; in assay [8], 1.12%; in assay [9], 4.52%; in assay [10], 0.61%; in [11] it was 1.37%; in [12], 2.55%. Further, the inhibition came out at 5.91% in assay [13]; 0.62% in assay [14]; 4.08% in assay [15]; 1.11% in [16]; 4.18% in [17]; 4.49% in assay [18]. For the same compound, the inhibition came out at 5.18% in assay [19] and 0.02% in assay [20].
As for `Nc1nccc(-c2c(-c3ccc(F)cc3)ncn2C2CCNCC2)n1`, the inhibition in assay [1] is -2.8% and 0.85%; in assay [2] it was 13% and -2.76%; in assay [3], 1.63% and 3.54%; in assay [4], -2.81% and 0.49%; in assay [5], -3.42% and -0.01%; in assay [6], 1.31% and 1.87%. The inhibition is 3.68% and 1.62% in [7]; 1.27% and 4.01% in assay [8]; 14.3% and 17.1% in assay [9]; -2.04% and 0.7% in assay [10]; -1.33% and 1.18% in assay [11]; -0.63% and 1.67% in assay [12]. Further, the inhibition was 9.44% and 9.35% in [13]; -1.82% and 1.01% in assay [14]; 7.55% and 6.33% in assay [15]; 0.83% and 0.35% in assay [16]; 2.87% and 1.44% in assay [17]; -2.37% and 2.87% in assay [18]. The inhibition is -2.98% and 4.72% in [19]; -3.15% and 1.87% in assay [20].
As for `Fc1ccc(Nc2nccc(-c3c(-c4ccc(C(F)(F)F)cc4)nn4ncccc34)n2)cc1F`, the inhibition in assay [1] was 4.68%; in assay [2], 2.15%; in assay [3], 2.45%; in assay [4], 0.78%; in assay [5], 2.14%; in assay [6], -1.76%. In addition, the inhibition in assay [7] stood at 1.06%; in assay [8], 3.17%; in assay [9] it was 0.53%; in assay [10], 2.82%; in assay [11] it was 3.06%; in [12] it was 2.77%. The inhibition was 2.13% in [13]; 1.22% in assay [14]; 0.38% in assay [15]; 3.18% in assay [16]; 2.81% in assay [17]; 4.74% in assay [18]. Also, the results for the inhibition in assay [19] and in assay [20] were 4.74% and 2.34%, respectively.
Take `COC(=O)Nc1nc2cc(Oc3ccc(NC(=O)Nc4ccccc4)cc3)ccc2[nH]1`: the inhibition turned out to be 68% in assay [1]; 2.82% in [2]; 12% in assay [3]; 4.22% in assay [4]; 8.76% in [5]; 25.3% in assay [6]. The inhibition in assay [7] stood at 67.9%; in assay [8], 2.87%; in assay [9] it was 4.96%; in assay [10] it was 2.55%; in assay [11], 4.01%; in assay [12], 3.96%. Further, the inhibition in assay [13] was determined as 8.66%; in assay [14] it was 2.63%; in assay [15] it was 6.73%; in assay [16] it was 1.34%; in assay [17] it was 2.99%; in [18] it was 2.87%. The inhibition came to 18.7% in [19] and 3.96% in assay [20].
In the case of `OCCCNc1nccc(-c2c(-c3ccc(F)cc3)nn3cc(C(F)(F)F)ccc23)n1`, the inhibition was 8.99% in assay [1]; 1.58% in [2]; 0.33% in assay [3]; -0.18% in [4]; 0.98% in assay [5]; -1.46% in assay [6]. Also, the inhibition is -0.39% in assay [7]; 1.91% in assay [8]; 5.83% in assay [9]; 3.02% in assay [10]; -0.25% in assay [11]; 3.88% in assay [12]. Further, the inhibition was determined as 7.02% in assay [13]; 3% in assay [14]; 4.51% in [15]; 0.89% in assay [16]; 5.36% in assay [17]; 1.57% in assay [18]. Moreover, the inhibition in assay [19] was 5.11%; in [20], 2.96%.
